These results are taken from the supplement of paper PMC11732987, “Enantioselective OTUD7B fragment discovery through chemoproteomics screening and high-throughput optimisation” (Communications Chemistry, 2025).

Unmarked numbers belong to inactive results.

What all share (experiment): log2 ratio of Biotin-Ahx-Ub-VS probe labelling (fragment/DMSO); higher = less target engagement (more negative = stronger competition), active = hit call of the paper (q ≤ 0.05, log2 ratio ≤ -1)
Common to all, as to settings: compound concentration: 200 uM; treatment time: 3 h

One test concerns the target T1, OTUD6B (UniProt Q8N6M0).
T1 sequence (whole entry): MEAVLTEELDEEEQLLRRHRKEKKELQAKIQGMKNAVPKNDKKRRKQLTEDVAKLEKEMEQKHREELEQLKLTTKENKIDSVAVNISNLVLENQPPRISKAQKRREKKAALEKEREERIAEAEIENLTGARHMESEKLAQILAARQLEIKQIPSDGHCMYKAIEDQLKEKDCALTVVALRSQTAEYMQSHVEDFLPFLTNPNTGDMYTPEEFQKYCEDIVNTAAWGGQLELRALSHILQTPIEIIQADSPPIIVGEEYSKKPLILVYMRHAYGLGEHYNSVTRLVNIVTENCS
In short, it runs like this: (§1)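 HEK293T lysate in Tris/CHAPS/IGEPAL buffer with protease inhibitors (495 µg per sample) was given fragment at 200 µM or vehicle for 3 h, in triplicate. It then received Biotin-Ahx-Ub-VS at 0.5 µM final for 1 h. Labelled DUBs were NeutrAvidin-enriched, digested with LysC and trypsin, and run by diaPASEF LC-MS/MS. Values are average log2 fragment/vehicle ratios by unpaired t-test on global-median-normalised Spectronaut quantities of proteins with ≥2 unique peptides.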

The target of another test is T2, OTUD7B (UniProt Q6GQQ9).
T2 sequence (whole entry): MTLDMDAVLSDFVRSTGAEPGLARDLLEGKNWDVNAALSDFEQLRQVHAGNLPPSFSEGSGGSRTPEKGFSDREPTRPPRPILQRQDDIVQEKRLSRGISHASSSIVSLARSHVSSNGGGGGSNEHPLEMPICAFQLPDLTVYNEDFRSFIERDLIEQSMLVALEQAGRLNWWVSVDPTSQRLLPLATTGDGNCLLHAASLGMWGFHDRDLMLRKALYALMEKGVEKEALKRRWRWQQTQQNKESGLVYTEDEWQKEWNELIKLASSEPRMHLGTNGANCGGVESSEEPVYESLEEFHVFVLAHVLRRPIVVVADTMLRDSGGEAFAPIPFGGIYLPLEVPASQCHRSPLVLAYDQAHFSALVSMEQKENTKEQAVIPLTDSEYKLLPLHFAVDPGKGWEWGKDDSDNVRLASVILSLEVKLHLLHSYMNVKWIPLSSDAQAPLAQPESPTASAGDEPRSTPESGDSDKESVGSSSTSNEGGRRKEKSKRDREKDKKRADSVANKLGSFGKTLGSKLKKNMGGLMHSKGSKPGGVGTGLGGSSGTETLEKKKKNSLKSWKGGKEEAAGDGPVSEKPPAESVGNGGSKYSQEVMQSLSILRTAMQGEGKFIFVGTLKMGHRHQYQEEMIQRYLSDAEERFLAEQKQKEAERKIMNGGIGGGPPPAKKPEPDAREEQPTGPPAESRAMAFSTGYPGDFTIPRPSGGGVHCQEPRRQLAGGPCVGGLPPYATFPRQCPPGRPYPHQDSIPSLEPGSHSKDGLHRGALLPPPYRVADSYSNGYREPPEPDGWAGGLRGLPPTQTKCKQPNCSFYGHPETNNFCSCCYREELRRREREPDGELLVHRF
The essentials:
as §1

The target of a further test is PRPF8 (UniProt Q6P2Q9). The essentials:
as §1

The target of a further test is T3, PSMD7 (UniProt P51665).
T3 sequence (whole entry): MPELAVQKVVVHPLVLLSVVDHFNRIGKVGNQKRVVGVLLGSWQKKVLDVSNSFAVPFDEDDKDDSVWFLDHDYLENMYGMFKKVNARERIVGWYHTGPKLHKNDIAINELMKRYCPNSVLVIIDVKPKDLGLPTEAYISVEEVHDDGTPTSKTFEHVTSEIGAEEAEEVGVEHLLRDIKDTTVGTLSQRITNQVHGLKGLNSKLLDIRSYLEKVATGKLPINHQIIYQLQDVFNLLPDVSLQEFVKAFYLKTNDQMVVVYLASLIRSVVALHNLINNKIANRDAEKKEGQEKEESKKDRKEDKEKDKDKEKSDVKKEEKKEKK
In short, it runs like this:
as §1

A further test has as its target UCHL1 (UniProt P09936). In short, it runs like this:
as §1

The next test addresses T4, UCHL3 (UniProt P15374).
T4 sequence (whole entry): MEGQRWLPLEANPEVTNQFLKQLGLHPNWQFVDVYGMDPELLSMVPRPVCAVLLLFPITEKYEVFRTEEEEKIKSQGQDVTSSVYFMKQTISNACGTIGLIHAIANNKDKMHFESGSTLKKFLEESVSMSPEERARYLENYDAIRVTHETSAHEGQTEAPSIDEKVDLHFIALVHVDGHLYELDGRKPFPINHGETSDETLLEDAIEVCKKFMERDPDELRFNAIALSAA
The essentials:
as §1

The next test has as its target T5, UCHL5 (UniProt Q9Y5K5).
T5 sequence (whole entry): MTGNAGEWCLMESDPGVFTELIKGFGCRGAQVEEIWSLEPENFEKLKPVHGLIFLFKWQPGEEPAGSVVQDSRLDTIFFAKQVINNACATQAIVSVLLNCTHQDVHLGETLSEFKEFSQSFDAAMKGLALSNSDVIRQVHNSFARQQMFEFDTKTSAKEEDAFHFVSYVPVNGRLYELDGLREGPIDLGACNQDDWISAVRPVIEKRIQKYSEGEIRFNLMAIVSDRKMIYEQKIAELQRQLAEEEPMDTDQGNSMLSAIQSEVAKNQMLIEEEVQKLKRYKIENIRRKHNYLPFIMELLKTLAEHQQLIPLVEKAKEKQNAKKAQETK
The essentials: as §1

In a further test the target is USP10 (UniProt Q14694). The essentials:
as §1

In another test the target is T6, USP15 (UniProt Q9Y4E8).
T6 sequence (whole entry): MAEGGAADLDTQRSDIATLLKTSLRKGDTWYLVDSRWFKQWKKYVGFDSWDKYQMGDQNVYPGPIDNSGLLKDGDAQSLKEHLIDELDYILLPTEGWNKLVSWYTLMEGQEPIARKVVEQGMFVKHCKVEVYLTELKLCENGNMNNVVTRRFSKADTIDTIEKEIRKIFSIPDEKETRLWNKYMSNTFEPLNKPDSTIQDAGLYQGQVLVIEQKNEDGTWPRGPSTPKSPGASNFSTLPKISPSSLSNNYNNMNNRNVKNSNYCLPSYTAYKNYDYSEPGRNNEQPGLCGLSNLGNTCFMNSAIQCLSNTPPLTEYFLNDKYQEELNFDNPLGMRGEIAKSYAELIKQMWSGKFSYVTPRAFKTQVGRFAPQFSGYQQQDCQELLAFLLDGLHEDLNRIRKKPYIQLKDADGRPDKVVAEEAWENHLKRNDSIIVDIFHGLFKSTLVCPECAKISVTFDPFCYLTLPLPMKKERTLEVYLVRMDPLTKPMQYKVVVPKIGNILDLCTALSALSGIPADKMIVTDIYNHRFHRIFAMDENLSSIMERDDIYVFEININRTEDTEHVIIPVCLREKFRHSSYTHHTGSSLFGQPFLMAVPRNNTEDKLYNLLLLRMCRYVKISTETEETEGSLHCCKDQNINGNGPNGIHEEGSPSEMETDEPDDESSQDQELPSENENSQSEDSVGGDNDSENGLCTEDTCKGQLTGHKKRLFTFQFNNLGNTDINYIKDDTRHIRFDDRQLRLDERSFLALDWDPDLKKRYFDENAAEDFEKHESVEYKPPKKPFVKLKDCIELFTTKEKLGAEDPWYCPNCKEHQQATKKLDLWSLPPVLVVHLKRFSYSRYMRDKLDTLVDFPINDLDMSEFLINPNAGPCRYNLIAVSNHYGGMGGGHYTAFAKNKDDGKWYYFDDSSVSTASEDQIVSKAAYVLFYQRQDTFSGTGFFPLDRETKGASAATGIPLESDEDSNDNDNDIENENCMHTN
The essentials:
as §1

The target of the next test is USP16 (UniProt Q9Y5T5). In short, it runs like this:
as §1

Chain of UCHL1 (P09936 whole entry, looked up): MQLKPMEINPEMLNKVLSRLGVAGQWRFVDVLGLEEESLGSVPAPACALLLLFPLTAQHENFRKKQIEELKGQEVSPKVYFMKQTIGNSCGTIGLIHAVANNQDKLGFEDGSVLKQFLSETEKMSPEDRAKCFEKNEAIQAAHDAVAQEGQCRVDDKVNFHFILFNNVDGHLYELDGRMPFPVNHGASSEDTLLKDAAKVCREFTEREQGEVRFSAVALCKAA
Chain of USP10 (Q14694 whole entry): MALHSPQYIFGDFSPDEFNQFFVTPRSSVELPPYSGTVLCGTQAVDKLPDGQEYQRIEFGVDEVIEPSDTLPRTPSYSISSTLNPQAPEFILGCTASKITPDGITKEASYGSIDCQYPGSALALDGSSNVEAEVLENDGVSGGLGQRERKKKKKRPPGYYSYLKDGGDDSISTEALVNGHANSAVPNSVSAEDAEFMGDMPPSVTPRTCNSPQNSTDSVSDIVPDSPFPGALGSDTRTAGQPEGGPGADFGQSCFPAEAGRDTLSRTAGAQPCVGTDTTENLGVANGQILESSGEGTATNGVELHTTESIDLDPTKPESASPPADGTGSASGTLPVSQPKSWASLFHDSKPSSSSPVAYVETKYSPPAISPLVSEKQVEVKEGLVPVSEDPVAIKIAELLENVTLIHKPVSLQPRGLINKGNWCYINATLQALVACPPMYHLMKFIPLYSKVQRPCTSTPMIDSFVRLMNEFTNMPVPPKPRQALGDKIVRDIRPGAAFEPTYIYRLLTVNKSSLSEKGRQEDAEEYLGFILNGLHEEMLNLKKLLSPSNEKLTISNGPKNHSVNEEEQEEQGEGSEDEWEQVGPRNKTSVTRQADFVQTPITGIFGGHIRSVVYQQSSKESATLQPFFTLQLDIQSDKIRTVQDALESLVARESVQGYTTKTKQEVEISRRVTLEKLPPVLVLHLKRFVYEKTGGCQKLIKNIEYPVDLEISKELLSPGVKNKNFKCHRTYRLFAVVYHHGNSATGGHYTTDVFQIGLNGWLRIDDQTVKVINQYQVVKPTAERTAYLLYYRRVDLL
Chain of USP16 (Q9Y5T5 whole entry, looked up): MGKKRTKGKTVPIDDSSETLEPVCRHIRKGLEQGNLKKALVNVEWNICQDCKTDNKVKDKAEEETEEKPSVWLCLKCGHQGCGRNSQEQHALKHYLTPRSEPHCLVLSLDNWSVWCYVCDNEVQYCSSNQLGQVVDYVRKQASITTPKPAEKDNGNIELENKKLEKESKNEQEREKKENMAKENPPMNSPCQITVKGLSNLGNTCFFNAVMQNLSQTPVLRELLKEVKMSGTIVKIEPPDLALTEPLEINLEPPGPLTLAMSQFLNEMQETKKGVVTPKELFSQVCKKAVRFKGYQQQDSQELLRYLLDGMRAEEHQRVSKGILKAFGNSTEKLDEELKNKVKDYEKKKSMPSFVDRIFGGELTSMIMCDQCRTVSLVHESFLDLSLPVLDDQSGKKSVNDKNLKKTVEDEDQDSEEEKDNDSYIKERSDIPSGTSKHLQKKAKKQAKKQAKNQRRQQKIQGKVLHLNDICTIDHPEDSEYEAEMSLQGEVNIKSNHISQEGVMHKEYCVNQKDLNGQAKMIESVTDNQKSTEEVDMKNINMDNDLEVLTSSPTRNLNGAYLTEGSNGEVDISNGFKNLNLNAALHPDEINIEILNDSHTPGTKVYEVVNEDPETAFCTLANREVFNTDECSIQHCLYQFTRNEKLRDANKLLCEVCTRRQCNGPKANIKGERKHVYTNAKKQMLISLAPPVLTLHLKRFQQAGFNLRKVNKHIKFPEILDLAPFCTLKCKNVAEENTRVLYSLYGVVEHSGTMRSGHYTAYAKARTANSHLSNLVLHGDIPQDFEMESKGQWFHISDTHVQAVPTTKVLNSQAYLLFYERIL

In the case of `O=C(CCl)NCCC1COCCO1` (stereo not given), the “log2 ratio of Biotin-Ahx-Ub-VS probe labelling” value in the test with OTUD6B was -0.0161; with OTUD7B, -0.0714; in the test with PRPF8, -0.0389; with PSMD7, -0.237; in the test with UCHL1 it was -1.39 (active); with UCHL3, 0.227. The “log2 ratio of Biotin-Ahx-Ub-VS probe labelling” value is -0.221 with UCHL5, -0.143 in the test with USP10, 0.0547 with USP15 and -0.519 in the test with USP16.
